# Results: PubChem BioAssay AID1508600 (Functional Genomics Laboratory (NCATS/FGL), 2020)
# In all, about 53,000 sequences went through this assay and about 3,700 (7%) were called active. This excerpt belongs to a sample that is enriched for actives. A number with no mark means an inactive call.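 How the source made its calls: active means gene knockdowns whose robust z-score for IL-1 alpha signal is at least 2 or at most -2, so actives lie on both sides; inactive means the rest.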
# Experiment: Components of the Cytosolic LPS Sensing Pathway: Gene Identification via Genome-wide siRNA Screen;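 further: robust z of the log signal after scaling to non-targeting control siRNA wells of the plate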
# Conditions: RAW264.7 macrophages, IL-1a HTRF, actives lie on both sides, screened at 100 nM (by protocol), cells primed 5 h with Pam3CSK4 first
# Summary of the method: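 Mouse macrophage line RAW264.7 is transfected with siRNA (100 nM final), grown 48h, primed with TLR ligand Pam3CSK4 5 h and given intracellular LipidA 24 h. IL-1a in supernatant is read by HTRF and viability by luminescence.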
row,Sequence,z-score
1,CCUAUGGUAGAAAAAUACUTT against Fundc1,-0.252
2,GCAUGUGCUAUAAUGAUCATT against Gm5444,0.256
3,GGUCUACGUUAUUAUUACCTT against Etv2,-0.537
4,CGAGUAUCCCGUCAAGUUGTT against 6820408C15Rik,-0.699
5,GGAUCUUUUCAGGUUCUAATT against Olfr659,0.377
6,GGGAGACAAUCGUUUUAGCTT against Tgfbi,0.698
7,CCCUAAGAGUCACCAAAAUTT against Nos2,-2.19 (active)
8,GGCUUUCCUCCAGAUAAACTT against Il6st,-0.856
9,GGACCCAGAGAAGAUCAAATT against Etfrf1,0.514
10,GCAUUGUCGUGUCUUCUCUTT against Tti1,-2.13 (active)
11,GCUUUGGCUCAAAGCACGUTT against Mcm3,1.93
12,AGUGCUCAUUAACUGUCGCTT against Snrpd2,-2.75 (active)
13,GCACCUCUCUACAUUACUGTT against Igflr1,-0.0949
14,GCCGUAUCGAUUCUAUUUCTT against Slc6a17,1.09
15,CCAAUCGAUACAUCAUUUUTT against Gmcl1,1.1
16,GGAAAAGUACACAAAGACCTT against Nkx2-1,2.16 (active)
17,GGCCUCAGACCUUCUAUGATT against Mtap,-0.149
18,GGAAAUGAAGCUCAUGGAATT against Dcdc5,-1.44
19,GGAAGAUAUUGGUAAAAACTT against Uba1y,0.584
20,GGACAUUUUCAAACAAGGCTT against Mthfs,-1.07
21,GGACUUGUGAUUCAAGCAUTT against Rad23b,0.525
22,GGAUGAUGAGAGAAACAAATT against Jak1,3.78 (active)

row,Sequence,z-score
1,GCCAGUUCCUAUCUGGCUUTT against 4931428L18Rik,1.03
2,GGUCUCAGACACCUGACUCTT against Opa3,1.53
3,GGCCUUGAAGGAGAUGCUATT against Rell2,0.887
4,GGUUAAGGAUGCUCAAGUATT against Krt20,-0.187
5,GGCAGGCAGAAGGCUUUUUTT against Olfr228,1.07
6,GGUUUGGCUUAGCUCAUCATT against Mettl24,-2.72 (active)
7,GGCAGCUGUUAUGCUUUUCTT against Cd302,0.822
8,GGUGUACCAAGUGUUUUCATT against Faf2,3.08 (active)
9,GGUUUUUGAGUGGGAGACCTT against Khdc3,-0.578
10,GCUAACUGCACUCCGAGAUTT against Asap1,-0.266
11,GGCUAGCAGGAUCAGCAUCTT against Rnf212,0.617
12,GGAGAACAACAAAGACAAGTT against Hoxb8,2.69 (active)
13,GGCCAUCGCACUUAAACUUTT against 1700123K08Rik,-0.578
14,GCCUACAUUCACUCACUCCTT against Olfr1061,-0.016
15,GGAGAAGUACAACGCAGCGTT against Wnt7b,-0.273
16,GGACAAGUCGAAGAGUGAGTT against Ing1,-2.26 (active)
17,GGAUAAGAGACAAUGAAUUTT against Fut7,-1.19
18,GGUGUUGGAUCAUGAUGUUTT against Nf2,-2.14 (active)
19,GGUUCAGUUUUGGCUGGCUTT against Olfr558,2.04 (active)
20,GGCUAAGACUAUGUUGUAATT against Smcp,-1.48
21,GGACUUUCUGAGUAAGAAUTT against Coa8,-0.873
22,CGACAAUCGACAAUCGUGCTT against Acta1,-0.817

row,Sequence,z-score
1,GCACACCAGAUCUACUUCUTT against Cyp2b9,0.3
2,GCAGAAUGAGUUCAGACGATT against Mgmt,0.36
3,CGAAACUCCCAUUGUUAAUTT against Zfp521,1.29
4,CGAGUGUUGAAUAUUGUGATT against Gpr65,0.158
5,GGUAAAAACCCAGAGAUGATT against Rem2,0.616
6,GGAGACAGUUCAGAAGUGGTT against Glp2r,0.0837
7,GGAAAAACUGAAACAGUUUTT against Eif3a,1.06
8,GGGAACAAAUUCAUUGUAUTT against Eny2,2.26 (active)
9,UACUUGUAGCCAUGGCUCUTT against Olfr685,0.334
10,GGAACACAACUUCCUGUUCTT against Map11,1.05
11,GCCCUCAACCAUAAUUCAATT against Zscan21,2.15 (active)
12,GGUUUUUGUUGUAAUAGGCTT against Olfr915,-0.758
13,GGCCAAGUUCAACAUUCCATT against Lilrb4a,0.539
14,GGUUGCUCAGAUUCAGAAUTT against Isy1,-1.53
15,GGAUUCAGAAAUCUGGAAATT against Nmnat3,-0.199
16,CGGUGACAUUUGUGAAACUTT against Smn1,-2.05 (active)
17,GCCAGAAUGGACUUGAGAATT against Vmn1r227,-1.21
18,GGAAACUUUAGCAUGAAUGTT against Hmgxb4,-0.335
19,GGCAGAAACUAAGAAUGAATT against Mx1,-0.292
20,GCUUUUUGUGAAACUGGCCTT against Pstpip2,0.191
21,GGUUUAAGCUUUUUGUGGATT against D130079A08Rik,0.0133
22,GGGUUUCAGAACUGAGUUATT against Saa1,-0.28

row,Sequence,z-score
1,GCUUAGUGGUUCUUAUUUGTT against Olfr893,-0.214
2,GCAACACACUGCUUCCUGGTT against Tmem19,-1.38
3,GGAAGUUCGAUGUUCCUAGTT against Cep85,0.779
4,GCUCACUUGAUUCUGGUAATT against Ifnz,0.416
5,UUGACUCACCUUCCGAGGUTT against Lce1a1,0.0827
6,GGACUUUUACCAGUUCUCCTT against Ece2,-2.43 (active)
7,GGAUCUGAAGCUGAUUACATT against Clca2,2.47 (active)
8,CCCAAUCCUGUCAAUAGUCTT against Gfpt1,-0.911
9,CCAAGCCUAAUAAAAUUCCTT against Lsr,0.867
10,GGGCAUUGUUGUUUCUAUUTT against Lhfp,-0.0841
11,GGGUGCCUACUUGAUCCUUTT against Hgh1,1.63
12,CCCAUUUGCUCUGUGGAUCTT against Tha1,0.289
13,GGUCCUAACCGACAUGUCUTT against Vrk1,0.305
14,GGUCCAGUGAAAUAAUAUCTT against Orc3,0.774
15,AUCUAUUCGAAUCAGGAAGTT against Epsti1,-0.102
16,GGCAGAACACCUUCUUAGUTT against Dars2,-0.425
17,GGCUUAAUGUUGCUUCAGATT against Aven,-0.959
18,GGCUACUGUUGCUGCAUUUTT against Lin7c,-2.49 (active)
19,GGACAUAGAGAACAUCAUCTT against Cabp7,4.02 (active)
20,GCCCUUUUACGGCAACAGATT against C2cd5,-1.48
21,GCAGAAAAGGUCUACGUGCTT against Azgp1,1.8
22,GGGAUGUCUGUUGAAAUAATT against Prcc,-0.422

row,Sequence,z-score
1,GGGUUUGGUCGUAAACAGCTT against Limd2,-1.06
2,GGUCAAGGUAGGCAAUGAATT against Stau2,-2.32 (active)
3,GGUGCAAUCAGCUUUCCACTT against Olfr1336,2.26 (active)
4,GCCUCAUUGAAAGGAUCCATT against Mgat5b,-2.32 (active)
5,GGAUCAUGGGCGAAUGAUGTT against Rae1,-1.41
6,GGCCUAUAAUUUCUUUACGTT against Cc2d2a,-0.823
7,GGAACAUUUCUGGAUUGUUTT against Muc1,-0.503
8,GGCAGUAACUUAAAACAGATT against Mecp2,-0.139
9,GGAUUAGCUCUACAGAAGGTT against Olfr1031,1.67
10,GGACACAGACACCAAACAATT against Kat2a,-1.71
11,GCUUCAAUAACUGCGCAAGTT against Zkscan2,0.547
12,CCUGAUCUCAGCCUAUACUTT against Rapgef6,-2.26 (active)
13,CCUGGAGUUAGUUUGACAGTT against Atf4,-0.042
14,GGCUUGCUAAAGGAUGGGATT against Coq8b,0.0536
15,GGAAAUGUUGCCGUUGUCCTT against Mfsd8,2.13 (active)
16,CCUCACCCUUUCCAAAAAATT against Polr2f,-1.03
17,GCUACGUUUACUGACCACATT against Bcat1,1.55
18,GUCCUCCAUGAAGAAGCUCTT against Prm3,-0.953
19,GGUGCCAGAUGUCAAGAAATT against Rpn2,-0.685
